rCAG RNA binder – binders of r(CAG) RNA repeats, primary screen, biochemical, fluorescence | r(CAG) RNA repeat, TO-PRO-1 dye displacement fluorescence | inhibition, % at 3 µM | actives 1.3% (n = 370,000) | AID 651821, 2012;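 active = inhibition above the plate cutoff, the mean of all test compounds on that plate plus 3 SD, cut at about 35% in these data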;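 also: 0% = DMSO alone and 100% = 100 µM mitoxantrone as full dye displacement; higher means more dye released from RNA so lower well fluorescence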
FAS-TE inh – FAS thioesterase domain inhibitors, primary screen, biochemical, fluorescence intensity, uHTS; recombinant FAS-TE, OMFH fluorogenic substrate, fluorescence endpoint; inhibition, % at 15 µM; actives 0.67% (n = 360,000);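 active = compounds whose normalised, plate-corrected inhibition of enzyme fluorescence in the single-dose primary screen is 50% or more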;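 also: 0% = DMSO with enzyme and 100% = substrate without enzyme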
Myeloid diff 2 – induction of myeloid progenitor differentiation, primary screen, cell-based, flow cytometry, MLPCN library; AID 624256, 2012; calls only at 10 µM; ER-HoxA9 myeloid progenitors, lysozyme-GFP differentiation; actives 1% (n = 360,000);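 active = normalized GFP-positive differentiation at or above the plate's own cutoff, the solvent-only control mean plus 3 SD; inconclusive = no clear call, values can overlap the other calls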;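 also: cells exposed to compound for four days before flow analysis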
GRIN3A LBD mod – binders of NR3A ligand-binding domain, primary screen, biophysical, differential scanning fluorimetry, uHTS | actives 2.5% (n = 340,000) | Glutamate receptor ionotropic, NMDA 3A (GRIN3A) ligand-binding domain | Tm shift relative to glycine control, % at 25 µM | NR3A LBD differential scanning fluorimetry, Tm shift; 0% = protein alone, 100% = glycine-bound protein;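 active = melting temperature shift of at least 10% of the positive control shift, at one fixed dose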
MPTP block – mitochondrial permeability transition pore inhibitors, primary screen, biochemical, isolated mouse mitochondria, absorbance; actives 1.4% (n = 360,000); inhibition, % at 10 µM; Ca2+ swelling absorbance, 30 min; AID 602449, 2012;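 active = inhibition of 50% or more, scaled per plate between neutral and stimulator controls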;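 also: 0% = DMSO wells given calcium and 100% = 1 mM EGTA wells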
rCAG binder conf – small molecules binding CAG repeat RNA – biochemical, fluorescence, confirmation; shares compounds with rCAG RNA binder; r(CAG) RNA repeat, TO-PRO-1 dye displacement fluorescence; actives 70% (n = 4,300); inhibition, % at 3 µM;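 active = inhibition above a per-plate cutoff, the mean inhibition of sample wells plus 3 SD, cut at about 35% in these data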;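 also: loss of TO-PRO-1 fluorescence as compound displaces dye from 1x1 AA loop RNA; 0% = DMSO only wells and 100% = 100 µM mitoxantrone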
dCAG dye counter – displacement of TO-PRO-1 from CAG DNA duplex, counter-screen for rCAG RNA repeat binder project, biochemical, fluorescence, TO-PRO-1 dye, d(CAG) DNA oligo | shares compounds with rCAG RNA binder | inhibition, % at 3 µM | actives 94% (n = 4,300) | d(CAG) DNA oligo TO-PRO-1 dye displacement;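 active = inhibition above its plate's cutoff, the mean test-well inhibition plus 3 SD, cut at about 4.8% in these data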;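 also: 0% = DNA dye mix with DMSO and 100% = 100 µM mitoxantrone; hits displace the dye from DNA and so lower well fluorescence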
Active calls of the source: *; i = inactive; u = inconclusive; x = not tested or not shown. Only some compounds are listed: those with a hit (about 5.7% of all), similar ones and a draw of the others.

SMILES | rCAG RNA binder | FAS-TE inh | Myeloid diff 2 | GRIN3A LBD mod | MPTP block | rCAG binder conf | dCAG dye counter
Cc1ccccc1NC(=O)CN1C(=O)N/C(=C\c2ccccc2OCc2ccc(C(=O)O)cc2)C1=O | 43* | 2 | i | 2 | 0 | 29 | 7.8*
COc1ccc(-c2ccc(NS(=O)(=O)c3cc([N+](=O)[O-])ccc3C)cc2)nn1 | 25 | 15 | i | -4 | 0 | x | x
CCCC(=O)Nc1ccc2c(c1)c1ccccc1n2CC | 2 | 5 | i | 0 | 0 | x | x
Cc1cccc(CN2[C@@H](C)[C@H](c3ccccc3)Oc3cc(Br)ccc3S2(=O)=O)c1 | 5 | x | x | x | x | x | x
COc1ccc(C2CC(=O)N3CN(c4ccc(C)c(Cl)c4)CSC3=C2C#N)cc1 (configuration not stated) | 38* | 20 | i | -29 | -1 | 14 | 8.3*
COc1ccc(NC(=O)c2cc(-c3ccc(F)cc3OC)n[nH]2)c(C)c1 | 2 | 4 | i | x | 1 | x | x
Brc1cccc(-c2nc3ccc(Br)cn3c2Cc2ccccc2)c1 | 49* | 16 | i | x | 1 | 12 | 6.2*
CCN(Cc1ccccc1)C(=O)C1CCN(Cc2ccc(SC)cc2)CC1 | -12 | 6 | i | -8 | 2 | x | x
CCOC(=O)c1c(C)oc2c1cc(NS(=O)(=O)c1ccc(C(=O)O)cc1)c1ccccc12 | 67* | 1 | i | -6 | -2 | 55* | 20*
CC(C)(C)OC(=O)N1CCC(c2cc(=O)n3[nH]cc(C(=O)NC4CCCC4)c3n2)CC1 | 55* | 7 | i | -15 | 0 | 48* | 13*
Cc1ccccc1C(=O)Nc1cccc(C(=O)N/N=C/c2cc(Cl)cc([N+](=O)[O-])c2O)c1 | 87* | 28 | i | 5 | 12 | 73* | 36*
CCCc1cc(=O)oc2cc(OCC(=O)NCC(O)c3ccccc3)ccc12 (configuration not stated) | 2 | -6 | i | -1 | 2 | x | x
Cc1csc(NC(=O)CSc2sc3c(O)cc(=O)[nH]c3c2C#N)n1 | 75* | 1 | x | -6 | -1 | 37* | 14*
O=C(O)c1cc(-c2c[nH]c3ccccc23)nc2cc3ccccc3cc12 | 54* | 4 | i | x | 1 | 35* | 13*
Cc1nc(C)c(-c2csc(Nc3ccc(O)c(C(=O)O)c3)n2)s1 | 35* | 0 | i | 4 | 0 | 29 | 6.2*
Cc1ccc(-n2[nH]c(C)c(C=Nc3ccc(S(=O)(=O)Nc4nccs4)cc3)c2=O)cc1C | 56* | -1 | i | 15* | 0 | 75* | 38*
COC(=O)C1CN(Cc2cn(Cc3ccc(F)cc3)nn2)CCS(=O)(=O)N1Cc1ccccc1 (configuration not stated) | 4 | x | x | x | x | x | x
COc1cc(C=Nn2c(-c3cc(-c4ccccc4)n[nH]3)n[nH]c2=S)ccc1OC(C)=O | 58* | x | x | x | x | 44* | 13*
O=C(O)/C=C\c1cn(-c2ccccc2)nc1-c1cc2ccccc2o1 | 72* | 3 | i | 2 | -1 | 62* | 22*
CCc1nc(SCc2ccc(Br)cc2)n[nH]1 | 1 | -4 | i | -1 | 0 | x | x
CC(C)C[C@@H]1COc2cc(Br)ccc2S(=O)(=O)N1Cc1cn(Cc2ccc(Cl)cc2)nn1 | 0 | x | x | x | x | x | x
Cc1ccc(NC(=O)Cc2ccc(F)cc2)c(S(=O)(=O)N2CCOCC2)c1 | 1 | x | x | x | x | x | x
CCCNC(=O)C(Cc1ccccc1F)NC(=O)c1ccc(C#N)cc1 (configuration not stated) | -2 | -1 | i | -1 | 0 | x | x
CCCCN(C)S(=O)(=O)c1ccc(C(=O)Nc2nnc(-c3ccco3)o2)cc1 | 37* | -3 | i | -7 | 2 | 27 | 8.2*
O=C(CNCc1cccc2ccccc12)Nc1ccccc1[N+](=O)[O-] | -3 | 22 | i | 0 | 2 | x | x
SMILES | rCAG RNA binder | FAS-TE inh | Myeloid diff 2 | GRIN3A LBD mod | MPTP block | rCAG binder conf | dCAG dye counter
COc1cc(CN2CCNC(=O)C2CC(=O)N(C)CCC2CCOCC2)cc(OC)c1 (configuration not stated) | -3 | -6 | i | -3 | -1 | x | x
COc1cc(NS(=O)(=O)c2ccc(N/C=C(\C=O)c3nc4ccccc4o3)cc2)nc(OC)n1 | 35* | -1 | i | 8 | 3 | 39* | 11*
CN1C(=O)/C(=C/c2ccc(C(=O)Nc3ccc(O)cc3C(=O)O)cc2)SC1=S | 55* | 17 | i | -2 | -3 | 94* | 82*
COc1ccccc1N=c1oc2cc(O)ccc2cc1C(N)=O | 40* | -5 | i | -10 | 2 | 6 | 2
CC(C)(C)OC(=O)N1CCC2CCN(CCc3ccccc3)CC21 (configuration not stated) | -1 | x | x | x | x | x | x
CC(=O)N1c2ccccc2C(C)=NCC1C(=O)NC1CCCCC1 (configuration not stated) | -1 | x | x | x | x | x | x
O=[N+]([O-])c1cccc(/C=N/N=C\c2ccccc2)c1 | -1 | 10 | i | 0 | 5 | x | x
CCC(=O)Nc1nn(C)c2nc3c(C)cccc3cc12 | 0 | 0 | i | -1 | -1 | x | x
COc1cc(-c2c(C#N)c(=O)[nH]c3c2c(C)nn3-c2ccccc2)ccc1O | 36* | -4 | i | -3 | 42 | 30 | 6.3*
COc1ccc(Nc2nc3ccccc3nc2NS(=O)(=O)c2ccc(NC(C)=O)cc2)cc1 | 80* | 2 | i | 12* | 2 | 60* | 21*
CC(C)CNC(=O)C(=O)NNC(=O)C1CCCCC1 | -3 | -5 | i | -3 | 1 | x | x
CCCCN1CC(COCc2ccccc2)Oc2cccc(Oc3ccc(F)cc3OC)c2S1(=O)=O (configuration not stated) | 10 | x | x | x | x | x | x
CCOc1cccc2sc(=NC(=O)CCS(=O)(=O)c3ccccc3)n(CC)c12 | -2 | 29 | i | -5 | -1 | x | x

Screening data (PubChem BioAssay)
